# Screens as filed in PubChem BioAssay.
# PL biosyn Enam – phospholipid synthesis inhibitors, CHO cells, primary screen, ZR-82 cells, Enamine library, screen 3; ZR-82 CHO cells, pyrene fatty acid UV survival, CellTiter Blue; peroxisome-deficient CHO-K1 mutant line; plus DGAT-1, DGAT-2 and ACAT inhibitors; calls only at 10 µM; hit rate 0.4% among 20,000;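 active means cell survival signal 2 SD away from solvent-only control wells, confirmed on one or two retests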;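 further: 3 h compound exposure then viability read about one day after UV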
# * = called active by the depositor; i = inactive; + = active, no number. Only a selection was taken, and hits are over-represented in it overall.
SMILES,PL biosyn Enam
COc1ccc(OC)c(S(=O)(=O)Oc2cccc3ccccc23)c1,i
Cc1nc(N)sc1N=Nc1ccc(F)cc1,+
O=[N+]([O-])c1ccc(Cl)c(S(=O)(=O)Nc2ccc(SC(F)F)cc2)c1,i
CCN(CC)c1ccc2c(c1)OC(=O)N(c1ccc(Cl)c(Cl)c1)P2(=Nc1ccc([N+](=O)[O-])cc1)N(CC)CC (stereo not given),i
CN=c1scc(-c2ccc(Br)cc2)n1/N=C/c1ccc(Cl)cc1,i
C=CCNC(=S)Nc1ccc(F)c(Cl)c1,i
CC[n+]1ccc(/C=C/c2ccc(N(C)C)cc2)cc1,+
Cc1n[nH]c(C)c1[N+](=O)[O-],i
O=[N+]([O-])c1ccc(N/N=C/c2ccc(-n3nncc3C34CC5CC(CC(C5)C3)C4)cc2)cc1,+
S=c1[nH]nc(Cc2cccc3ccccc23)n1/N=C/c1ccc2c(c1)OCCO2,i
C1=CC(c2ccc(/C=N/Nc3ccccn3)s2)CC1 (stereo not given),i
Clc1ccc(NN=C2c3ccccc3-c3ccccc32)cc1,i
Cc1nn(-c2ccccc2)c(N)c1N=Nc1ccc([N+](=O)[O-])c(C(F)(F)F)c1,+
Cc1nc(N)sc1N=Nc1c(Cl)cc(Cl)cc1Cl,i
S=C(NNc1ccnc2cc(Cl)ccc12)NC1CCCCC1,i
CN(C)c1c(N)n(C)c(=O)[nH]c1=O,i
COC(=O)c1ccc([N+](=O)[O-])s1,i
C[n+]1ccn(Cc2cc(=O)oc3cc(Br)ccc23)c1,i
CN1/C(=C\P(=Nc2ccc([N+](=O)[O-])cc2)(c2ccccc2)c2ccccc2)C(C)(C)c2ccccc21,i
Cc1cc(NC(=O)Cn2nc(C)c(S(=O)(=O)NC(C)(C)C)c2C)no1,i
S=c1sc2ccc(Cl)cc2n1CN1CCN(c2ncccn2)CC1,i
O=[N+]([O-])c1cc(C(F)(F)F)cc([N+](=O)[O-])c1N/N=C1/CCCc2ccccc21,i
O=C(/C=C/c1ccc(Br)o1)OCc1cc(=O)oc2cc3c(cc12)CCC3,i
CCOC(=O)c1c(C)[nH]c(C(=O)C(C)OC(=O)Cn2cc(C(F)(F)F)ccc2=O)c1C (stereo not given),i
CCc1n[nH]c(=S)n1/N=C1\CCCc2ccccc21,i
SMILES,PL biosyn Enam
O=S(=O)(NC1CCCCCC1)c1cc(Cl)ccc1Cl,i
C=CCOC(=O)CC1Sc2ccccc2NC1=O (stereo not given),i
Fc1ccc(NC(=S)NNc2ccnc3cc(Cl)ccc23)cc1,i
O=C(Cc1ccsc1)NCc1cccs1,i
S=C(NNc1ccnc2cc(Cl)ccc12)Nc1ccccc1Cl,+
CN(C)S(=O)(=O)c1ccc(N=Nc2sc(N)nc2-c2cc(F)ccc2F)cc1,i
NC(=O)/C(=C\c1ccco1)C(N)=S,i
O=S(=O)(Nc1ccc2c(c1)CCC2)c1ccc(Br)cc1,+
FC(F)Sc1nc(-c2ccccc2)c(-c2ccccc2)n1C(F)F,i
O=C1NC2(Oc3ccccc3C3CC(c4ccccc4)=NN32)/C(=C/c2cccc(OCc3ccccc3)c2)S1 (stereo not given),+
Cc1nn(-c2ccccc2)c(N)c1N=Nc1ccc2ccccc2c1,i
c1ccc2c(c1)nc(CCc1c[nH]c3ccccc13)n1c3ccccc3nc21,i
Cc1cc(C(C)(C)C)cc(C)c1CSc1nc(=S)c2ccccc2[nH]1,i
Cc1[nH]c2ccccc2c1N=Nc1ccc2c(c1)OCO2,+
O=C(O)C1CCN(C2CCS(=O)(=O)C2)CC1 (stereo not given),i
O=C(N=Nc1c(O)[nH]c2ccc(Br)cc12)C12CC3CC(CC(C3)C1)C2,i
Fc1cccc(F)c1/C=N/N=C(c1ccccc1)c1ccccc1,i
Nc1ccc(S(=O)C(F)F)cc1 (stereo not given),i
O=C(CSc1nnc(-c2ccc3c(c2)OCO3)o1)CSc1nnc(-c2ccc3c(c2)OCO3)o1,i
CCOC(=O)C1=C(C)NC(C)=C(C(=O)OCC)C1C(=O)OCC(=O)NC(CC)CC,i
CC(C)N=c1scc(-c2ccc(Cl)c(Cl)c2)n1/N=C/c1ccc2c(c1)OCCO2,i
Nc1c(Br)cc(Br)cc1[N+](=O)[O-],i
Fc1cccc(/C=N/N=C(c2ccccc2)c2ccccc2)c1,i
c1ccc2sc(NN=C3CCCCCC3)nc2c1,i
Cc1nc(SCCCn2c(=O)c3c(ncn3C)n(C)c2=O)c2c(C)c(C)sc2n1,i
SMILES,PL biosyn Enam
Oc1ccc(/C=N/N=C/C2=C(N3CCOCC3)C(=C\c3ccccc3)/CC2)c(O)c1,i
O=C1Nc2ccc([N+](=O)[O-])cc2C12NNc1ccccc1O2 (stereo not given),+
CC1C/C(=N\NC(=S)NC2CCCCC2)CC(C)(C)C1 (stereo not given),+
C=CCNC(=S)N/N=C1\CCS(=O)(=O)c2ccccc21,i
CN=c1scc(-c2ccc(OC(F)F)cc2)n1/N=C(\C)c1ccc(O)cc1O,+
CN(C)c1ccc(N=Nc2ccc([N+](=O)[O-])cc2C(F)(F)F)cc1,+
CN=c1scc(-c2ccccc2F)n1/N=C/c1ccccc1F,+
C=CCNC(=S)N/N=C1\CCc2ccccc21,i
O=[N+]([O-])c1ccc(S(=O)(=O)N=C2N=C3C=CC(Cl)=CN3Cc3ccccc32)cc1,i
Nc1ccc([N+](=O)[O-])cc1C(F)(F)F,i
CN1CCN(Cn2c(=S)oc3ccccc32)CC1,i
Brc1ccccc1C=C(c1nc2ccccc2s1)c1nc2ccccc2s1,i
C(=N\n1c(-c2ccco2)csc1=NCCc1ccccc1)/c1ccco1,i
O=[N+]([O-])c1ccc(N=Nc2ccc(NCC(F)(F)C(F)F)cc2)c(Cl)c1,+
Cc1ccc(-c2nnc(-n3nnc4cc(C)c(C)cc43)c3ccccc23)cc1C,i
CN1N=C(c2ccc(Cl)cc2)CSC1=NCc1ccccc1,i
O=S(=O)(c1cccs1)N1CCN(c2nc(C(F)(F)F)nc3ccccc23)CC1,i
CCOC(=O)c1sc(S(N)(=O)=O)c(C(=O)OCC)c1C,i
CCN1C(=Cc2cc(C)[n+](CCO)c(C)c2)Sc2ccccc21,i
Cc1ccc(N=P2(N3CCOCC3)/C(=C3/N(C)c4ccccc4C3(C)C)C=NN2c2ccccc2)cc1 (stereo not given),i
O=c1cc(O)nc(-c2ccccc2)[nH]1,i
C(=N\n1c(-c2ccccc2)csc1=NCCc1ccccc1)/c1c[nH]c2ccccc12,+
CCNC(=S)N/N=C/C1=CCC2CC1C2(C)C (stereo not given),i
Cc1cc(C)nc(NC(N)=O)n1,i
O=S(=O)(Nc1ccc(S(=O)(=O)C(F)F)cc1)C1=Cc2ccccc2CC1,i
Cn1c(=O)c([N+](=O)[O-])c(N)c2ccccc21,i
CC(NS(=O)(=O)c1ccc(F)c(F)c1)C12CC3CC(CC(C3)C1)C2 (stereo not given),i
CCOC(=O)c1c(C)[nH]c(C(=O)COC(=O)c2ccc(C)s2)c1C,i
Cc1nn(-c2ccccc2)c2c1P(=Nc1ccccc1C(F)(F)F)(N1CC(C)OC(C)C1)N(C1CC1)C(c1ccccc1F)=N2 (stereo not given),i
